These results are taken from PubChem BioAssay (NCI).

Molecules are shown by their SMILES. The panel holds about 83,000 compounds, 20% with a hit somewhere; the sample as a whole holds those more often.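 Cells were grown in 96-well plates and exposed to the test compound at a single concentration for 48 hours; results are reported as percent growth, with values below 10 considered active.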 Activity calls are given as the source filed them.

In the assay the test system is A549/ATCC NSCLC. Nature of the assay: NCI-60 one-dose screen, 48 h (100 = growth as untreated, 0 = no growth, -100 = all killed). As to conditions: 10 µM unless noted.
`COc1cc2[nH]c(C(=O)c3cc(OC)c(OC)c(OC)c3)c(N)c2cc1C#CC1CC1`: the growth is 42.9% (inactive).

As to `COc1cc2c(cc1OC)C(=O)/C(=C/c1cc(-c3ccc4c(c3)OCO4)n[nH]1)C2`, the growth was 27.8% (inactive).

For the compound `NS(=O)(=O)c1ccc(CCNC(=O)/C=C/c2ccc(Cl)cc2)cc1`, the growth was 95.9% (inactive).

As for `C/C(=N/NC(N)=S)C(=O)O`, the growth is 76% (inactive).

Turning to `Cc1ccc(-c2ccc(Nc3ccccc3)nn2)cc1S(N)(=O)=O`, the growth is 79.4% (inactive).

In the case of `CCC(c1ccc(OC)cc1)C(CC)c1ccc(O)c(CN2CCCCC2)c1` (centres undefined), the growth is 84% (inactive).

For `COc1cc(-c2cc(-c3nc4ccc(F)cc4[nH]3)[nH]n2)cc(OC)c1OC`, the growth is 29% (inactive).

In the case of `COc1cccc(NC(=O)c2sc3nc4c(cc3c2N)C(=O)CCC4)c1`, the growth was 22.5% (inactive).

Turning to `NC1(N)C=CC2=C(C=C1)C1(N)C3=C(C=CC(N)(N)C=C3)N2C2(N)C3=C(C=CC(N)(N)C=C3)N1C1=C2C=CC(N)(N)C=C1`, the growth is 88.8% (inactive).

`COc1ccc(-c2nc3ccccn3c2-c2nc3ccc(Cl)cc3[nH]2)cc1`: the growth was 92.5% (inactive).

Turning to `O=c1c(CNc2ccc(S(=O)(=O)Nc3nccs3)cc2)coc2ccccc12`, the growth was 95.5% (inactive).

For `CN1CCN(c2nc(-c3cccc4ccccc34)nc3sc4c(c23)CCCCCC4)CC1`, the growth was 95.5% (inactive).

For `COc1ccc2nc(-c3cc(-c4cc(OC)c(OC)c(OC)c4)n[nH]3)[nH]c2c1`, the growth is 6.33% (active).

Consider `COc1cccc(-c2nn(-c3ccccc3)cc2-c2ccnc(NCCNS(=O)(=O)c3ccc(Cl)cc3)c2)c1`, for which the growth is 27.4% (inactive).
